# Test results as given in PubChem BioAssay (EPA / NIEHS).
# “And” between values parts separate entries of the source, which are not always exact repeats. Identical values can stand only once. Results filed as inconclusive are left out. Where a structure was tested more than once in an assay, its records may differ in their call. The source made the active and inactive calls. How the source made its calls, unless noted: active means hit-call score of the fitted dose curve at least 0.9, where 1 is the maximum; inactive means score below 0.9.
# Tests used:
# [1] = target: Paired box protein Pax-6 (Homo sapiens) (UniProt P26367); test: ATG_Pax6_CIS: Attagene CIS-FACTORIAL HepG2 Assay for human Paired Box 6 (PAX6) (AID 2282956); conditions: HepG2 CIS-FACTORIAL PAX6 reporter transcription, RNA readout; actives raise or lower the signal
# Outline: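 Multiplexed cis-reporter HepG2 system; 24 h treatment; reporter mRNA read by RT-PCR/CE fluorescence; bidirectional fit vs DMSO.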
# [2] = ATG_PXRE_CIS: Attagene CIS-FACTORIAL HepG2 Assay for human Pregnane X Receptor Element (PXRE) (AID 2282957); conditions: HepG2 Attagene CIS-FACTORIAL PXRE reporter, mRNA; actives raise or lower the signal
# Outline: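 Transfect HepG2 with MRTUs (cis promoter elements); dose chemical, incubate 24 h; isolate RNA, RT with oligo(dT), PCR, 6-FAM label, HpaI cut, CE. Gain/loss fit vs DMSO.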
# [3] = ATG_PPRE_CIS: Attagene CIS-FACTORIAL HepG2 Assay for human Peroxisome Proliferator-activated Response Element (PPRE) (AID 2282958); conditions: HepG2 PPRE cis-element reporter, Attagene transcription factor profiling; actives raise or lower the signal
# Outline: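 HepG2 cells transiently transfected with multiplexed cis-element reporter units measure endogenous transcription factor activity. After 24 h compound exposure, reporter mRNA is quantified by RT-PCR, 6-FAM labeling, HpaI digestion and capillary electrophoresis; bidirectional fits are made against DMSO baseline.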
# [4] = ATG_Sox_CIS: Attagene CIS-FACTORIAL HepG2 Assay for human SRY-box transcription factor (SOX) (AID 2282960); conditions: HepG2 Attagene cis-factorial SOX reporter, mRNA; actives raise or lower the signal
# Outline: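 HepG2 cells transiently transfected with cis-element-driven multiple reporter transcription units, dosed 24 h; reporter mRNA measured by RT-PCR, FAM labelling, HpaI digestion and capillary electrophoresis. Bidirectional fit versus DMSO baseline.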
# [5] = target: Transcription factor Sp1 (Homo sapiens) (UniProt P08047); test: ATG_Sp1_CIS: Attagene CIS-FACTORIAL HepG2 Assay for human Specificity Protein 1 (Sp1) (AID 2282961); conditions: HepG2 Sp1 cis-reporter transcription, actives raise or lower the signal
# Outline: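 HepG2 cells transiently transfected with multiple reporter transcription units driven by cis-regulatory elements; Sp1-responsive reporter mRNA measured 24 h after dosing by RT-PCR and capillary electrophoresis fluorescence, fitted bidirectionally against DMSO baseline.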
# [6] = ATG_SREBP_CIS: Attagene CIS-FACTORIAL HepG2 Assay for human Sterol Regulatory Element Binding (SREBP) (AID 2282962); conditions: HepG2 Attagene cis-factorial SREBP reporter, mRNA; actives raise or lower the signal
# Outline: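 mRNA induction of transfected cis-promoter reporters in HepG2 cells, 24 h post-dose. Detection: RT-PCR with 6-FAM-labelled products, HpaI digest, capillary electrophoresis. DMSO served as negative control and baseline.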
# [7] = target: Signal transducer and activator of transcription 3 (Homo sapiens) (UniProt P40763); test: ATG_STAT3_CIS: Attagene CIS-FACTORIAL HepG2 Assay for human Signal Transducer and Activator of Transcription 3 (STAT3) (AID 2282963); conditions: HepG2, Attagene cis-factorial STAT3 reporter transcription; actives raise or lower the signal
# Outline: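 Values derive from bidirectional fits relative to DMSO of reporter mRNA levels, measured by RT-PCR with capillary electrophoresis, in HepG2 cells carrying transiently transfected cis-regulated reporter units and exposed 24 h.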
# [8] = ATG_TA_CIS: Attagene CIS-FACTORIAL HepG2 Assay for human TA Basal Promoter (AID 2282964); conditions: HepG2 Attagene CIS-factorial TA basal promoter reporter; actives raise or lower the signal
# Outline: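 Background-control readout: TA basal promoter reporter mRNA, fitted in both directions relative to DMSO. Measured by RT-PCR and capillary electrophoresis 24 hours after treating HepG2 human liver cells transiently carrying multiplexed cis-regulated reporter constructs.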
# [9] = ATG_TCF_b_cat_CIS: Attagene CIS-FACTORIAL HepG2 Assay for human T-Cell-Factor with beta-catenin (TCF/b-cat) (AID 2282965); conditions: HepG2 TCF/beta-catenin cis-reporter transcription, actives raise or lower the signal
# Outline: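 HepG2, transient MRTU transfection, cis-element-driven reporters (endogenous TFs). 24 h compound exposure. Readout: reporter mRNA by RT-PCR + 6-FAM primer extension, HpaI digest, capillary electrophoresis. Gain/loss fit vs DMSO baseline.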
# [10] = ATG_TAL_CIS: Attagene CIS-FACTORIAL HepG2 Assay for human TAL Basal Promoter (AID 2282966); conditions: HepG2 Attagene cis-factorial TAL promoter reporter; actives raise or lower the signal;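 further: background control endpoint measuring basal TAL promoter reporter mRNA not a specific factor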
# Outline: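 Fluorescence of labelled reporter cDNA fragments, resolved by capillary electrophoresis, gave the readout. Human HepG2 liver cells carried transiently transfected cis-element reporter units and were treated for 24 hours; activity was fitted bidirectionally against DMSO.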
# [11] = ATG_TGFb_CIS: Attagene CIS-FACTORIAL HepG2 Assay for human Transforming Growth Factor (TGF) (AID 2282967); conditions: HepG2 Attagene CIS TGFb reporter, mRNA transcription; actives raise or lower the signal
# Outline: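 Endogenous TGFB1-linked transcription factor activity read as reporter mRNA via RT-PCR and capillary electrophoresis, 24 h after dosing transiently transfected HepG2 cells. Gain or loss of signal fitted relative to DMSO.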
# [12] = ATG_VDRE_CIS: Attagene CIS-FACTORIAL HepG2 Assay for human Vitamin D Receptor Element (VDRE) (AID 2282968); conditions: HepG2 VDRE cis-reporter transcription, actives raise or lower the signal
# Outline: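 Cell-based multiplexed reporter format in human liver HepG2 cells, 24 h post-dose. Fluorescence from capillary electrophoresis of reporter cDNA gives the signal, with DMSO as negative control and baseline.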
# [13] = target: Steroid hormone receptor ERR1 (Homo sapiens) (UniProt P11474); test: ATG_ERRa_TRANS: Attagene TRANS-FACTORIAL HepG2 Assay for human Estrogen-Related Receptor alpha (ERRa) (AID 2282971; active means hit-call score of the fitted dose curve at least 0.9, where 1 is the maximum); conditions: HepG2 Attagene TRANS reporter, ERRa transactivation
# Outline: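 Reporter transcript induction was quantified by RT-PCR and capillary electrophoresis of FAM-labelled, HpaI-cut products after 24 h treatment of HepG2 cells carrying transiently transfected GAL4-UAS reporter units and an exogenous ERRa-Gal4 fusion; activity scored as increase over DMSO.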
# [14] = ATG_M_19_TRANS: Attagene TRANS-FACTORIAL HepG2 Assay for M19 Transcription Factor (Internal Marker) (AID 2282974; active means hit-call score of the fitted dose curve at least 0.9, where 1 is the maximum); conditions: HepG2 Attagene TRANS-FACTORIAL M19 internal marker reporter
# Outline: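 HepG2 cells transiently transfected with multiple GAL4-UAS reporter transcription units were exposed to chemicals for 24 h. Reporter mRNA was read by RT-PCR, 6-FAM primer extension, HpaI digestion and capillary electrophoresis; gain of signal fitted relative to DMSO.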
# [15] = target: Estrogen receptor (Homo sapiens) (UniProt P03372); test: ATG_ERa_TRANS: Attagene TRANS-FACTORIAL HepG2 Assay for human Estrogen Receptor alpha (ERa) (AID 2282970; active means hit-call score of the fitted dose curve at least 0.9, where 1 is the maximum); conditions: HepG2 Attagene TRANS ERa GAL4 reporter, mRNA
# Outline: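 Human liver HepG2, transient transfection of multiple GAL4-UAS reporter units; TRANS format (exogenous NR-Gal4 chimera). 24 h dosing. Readout: reporter mRNA, RT-PCR, 6-FAM primer extension, HpaI digest, capillary electrophoresis. Positive direction vs DMSO.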
# [16] = target: X-box-binding protein 1 (Homo sapiens) (UniProt P17861); test: ATG_Xbp1_CIS: Attagene CIS-FACTORIAL HepG2 Assay for human X-box Binding Protein 1 (XBP1) (AID 2282972); conditions: HepG2 XBP1 cis-element reporter, Attagene multiplex; actives raise or lower the signal
# Outline: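 Fluorescence-labelled cDNA fragments from reporter transcripts, separated by capillary electrophoresis, give the signal. Source: HepG2 cells transfected with promoter-driven reporter units, harvested 24 h post-dose. DMSO served as reference for bidirectional curve fitting.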
# [17] = target: Nuclear receptor subfamily 1 group I member 3 (Homo sapiens) (UniProt Q14994); test: ATG_CAR_TRANS: Attagene TRANS-FACTORIAL HepG2 Assay for human Constitutive Androstane Receptor (CAR) (AID 2282969; active means hit-call score of the fitted dose curve at least 0.9, where 1 is the maximum;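 further: activators raise reporter mRNA above DMSO so AC50 marks induction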); conditions: HepG2 Attagene TRANS-FACTORIAL CAR reporter
# Outline: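 HepG2 cells transiently transfected with GAL4-UAS reporter units; TRANS format reads activity of exogenous chimeric NR-Gal4 protein. After 24 h dosing, reporter mRNA quantified by RT-PCR, 6-FAM labelling and capillary electrophoresis; gain of signal fitted against DMSO.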
# [18] = target: Androgen receptor (Homo sapiens) (UniProt P10275); test: ATG_AR_TRANS: Attagene TRANS-FACTORIAL HepG2 Assay for human Androgen Receptor (AR) (AID 2282973; active means hit-call score of the fitted dose curve at least 0.9, where 1 is the maximum); conditions: HepG2 Attagene TRANS-FACTORIAL AR reporter transcription
# Outline: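 Steps: transfect HepG2 with multiple GAL4-UAS reporter transcription units (TRANS format, exogenous NR-Gal4 protein); dose 24 h; isolate RNA, reverse-transcribe, PCR-amplify, FAM-label, HpaI-digest; resolve by capillary electrophoresis. Positive direction vs DMSO.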
# [19] = ATG_GAL4_TRANS: Attagene TRANS-FACTORIAL HepG2 Assay for GAL4 (Internal Marker) (AID 2282976; active means hit-call score of the fitted dose curve at least 0.9, where 1 is the maximum); conditions: HepG2 Attagene TRANS GAL4 internal marker reporter
# Outline: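 First, HepG2 cells were transfected with reporter units under GAL4-UAS control. Next, they were treated with chemical for 24 h. Finally, RNA was reverse-transcribed, PCR-amplified, FAM-labelled and resolved by capillary electrophoresis, with induction scored against DMSO.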
# [20] = ATG_RORE_CIS: Attagene CIS-FACTORIAL HepG2 Assay for human RAR-related Orphan Receptor Element (RORE) (AID 2282959); conditions: HepG2 Attagene cis-factorial RORE reporter, mRNA; actives raise or lower the signal
# Outline: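 HepG2 cells transiently transfected with multiple cis-element reporter transcription units, exposed to chemical for 24 h. Reporter mRNA quantified by RT-PCR, 6-FAM primer-extension labeling, HpaI digestion and capillary electrophoresis; bidirectional fit versus DMSO baseline.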
# Chain of X-box-binding protein 1 (Homo sapiens) (P17861 whole entry, looked up, the tested form may be a part): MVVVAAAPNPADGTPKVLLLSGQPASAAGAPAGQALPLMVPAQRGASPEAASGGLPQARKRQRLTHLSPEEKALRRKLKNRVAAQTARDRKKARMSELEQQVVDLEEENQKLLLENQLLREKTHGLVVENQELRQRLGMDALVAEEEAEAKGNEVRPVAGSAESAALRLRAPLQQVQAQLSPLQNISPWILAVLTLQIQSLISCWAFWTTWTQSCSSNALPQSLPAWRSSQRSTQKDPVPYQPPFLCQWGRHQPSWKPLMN
# Chain of Nuclear receptor subfamily 1 group I member 3 (Homo sapiens) (Q14994 whole entry, looked up, the tested form may be a part): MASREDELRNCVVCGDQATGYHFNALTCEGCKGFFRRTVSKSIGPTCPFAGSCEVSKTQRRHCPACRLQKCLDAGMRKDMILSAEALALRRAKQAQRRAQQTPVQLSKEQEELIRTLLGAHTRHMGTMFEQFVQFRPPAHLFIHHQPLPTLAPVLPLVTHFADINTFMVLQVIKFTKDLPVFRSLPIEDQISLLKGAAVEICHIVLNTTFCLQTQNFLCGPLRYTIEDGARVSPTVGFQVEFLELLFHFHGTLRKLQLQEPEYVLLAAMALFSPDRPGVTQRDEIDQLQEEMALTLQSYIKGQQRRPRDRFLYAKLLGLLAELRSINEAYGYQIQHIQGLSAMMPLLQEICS
# Chain of Androgen receptor (Homo sapiens) (P10275 whole entry, looked up, the tested form may be a part): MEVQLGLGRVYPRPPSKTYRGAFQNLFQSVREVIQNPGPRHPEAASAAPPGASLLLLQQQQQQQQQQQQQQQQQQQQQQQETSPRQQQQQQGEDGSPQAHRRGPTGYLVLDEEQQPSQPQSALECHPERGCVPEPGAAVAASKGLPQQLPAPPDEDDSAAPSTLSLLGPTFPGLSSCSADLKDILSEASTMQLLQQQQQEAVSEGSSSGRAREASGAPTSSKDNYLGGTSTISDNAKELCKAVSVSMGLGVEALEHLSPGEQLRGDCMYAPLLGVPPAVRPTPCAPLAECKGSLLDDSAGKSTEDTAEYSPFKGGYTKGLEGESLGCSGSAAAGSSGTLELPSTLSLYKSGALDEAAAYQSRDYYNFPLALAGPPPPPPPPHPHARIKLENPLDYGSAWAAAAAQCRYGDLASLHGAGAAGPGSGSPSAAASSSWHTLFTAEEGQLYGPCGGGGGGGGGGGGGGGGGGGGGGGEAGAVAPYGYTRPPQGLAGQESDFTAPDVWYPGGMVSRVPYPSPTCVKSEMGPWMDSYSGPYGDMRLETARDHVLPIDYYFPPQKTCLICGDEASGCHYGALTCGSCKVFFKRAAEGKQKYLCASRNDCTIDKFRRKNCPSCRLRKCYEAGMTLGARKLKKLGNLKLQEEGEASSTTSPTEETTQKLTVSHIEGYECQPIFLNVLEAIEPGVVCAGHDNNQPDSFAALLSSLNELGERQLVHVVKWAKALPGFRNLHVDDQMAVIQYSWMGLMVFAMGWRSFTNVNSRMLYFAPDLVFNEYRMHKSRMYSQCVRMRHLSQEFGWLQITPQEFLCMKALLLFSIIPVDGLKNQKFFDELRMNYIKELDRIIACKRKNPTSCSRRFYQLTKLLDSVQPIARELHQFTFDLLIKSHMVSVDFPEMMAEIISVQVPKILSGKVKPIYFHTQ
# Chain of Paired box protein Pax-6 (Homo sapiens) (P26367 whole entry, looked up): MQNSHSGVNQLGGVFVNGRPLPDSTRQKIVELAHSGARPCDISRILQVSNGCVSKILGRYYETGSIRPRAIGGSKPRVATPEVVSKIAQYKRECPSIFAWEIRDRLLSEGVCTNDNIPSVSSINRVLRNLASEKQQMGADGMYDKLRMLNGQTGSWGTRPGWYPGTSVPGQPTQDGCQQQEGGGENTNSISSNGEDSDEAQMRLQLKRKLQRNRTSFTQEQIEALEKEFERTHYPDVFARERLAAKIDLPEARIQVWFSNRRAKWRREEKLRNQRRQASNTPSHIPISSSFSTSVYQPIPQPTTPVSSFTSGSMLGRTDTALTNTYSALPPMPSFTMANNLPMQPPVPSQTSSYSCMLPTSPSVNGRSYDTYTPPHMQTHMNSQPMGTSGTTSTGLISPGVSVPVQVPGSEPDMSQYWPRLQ
# Chain of Signal transducer and activator of transcription 3 (Homo sapiens) (P40763 whole entry, looked up): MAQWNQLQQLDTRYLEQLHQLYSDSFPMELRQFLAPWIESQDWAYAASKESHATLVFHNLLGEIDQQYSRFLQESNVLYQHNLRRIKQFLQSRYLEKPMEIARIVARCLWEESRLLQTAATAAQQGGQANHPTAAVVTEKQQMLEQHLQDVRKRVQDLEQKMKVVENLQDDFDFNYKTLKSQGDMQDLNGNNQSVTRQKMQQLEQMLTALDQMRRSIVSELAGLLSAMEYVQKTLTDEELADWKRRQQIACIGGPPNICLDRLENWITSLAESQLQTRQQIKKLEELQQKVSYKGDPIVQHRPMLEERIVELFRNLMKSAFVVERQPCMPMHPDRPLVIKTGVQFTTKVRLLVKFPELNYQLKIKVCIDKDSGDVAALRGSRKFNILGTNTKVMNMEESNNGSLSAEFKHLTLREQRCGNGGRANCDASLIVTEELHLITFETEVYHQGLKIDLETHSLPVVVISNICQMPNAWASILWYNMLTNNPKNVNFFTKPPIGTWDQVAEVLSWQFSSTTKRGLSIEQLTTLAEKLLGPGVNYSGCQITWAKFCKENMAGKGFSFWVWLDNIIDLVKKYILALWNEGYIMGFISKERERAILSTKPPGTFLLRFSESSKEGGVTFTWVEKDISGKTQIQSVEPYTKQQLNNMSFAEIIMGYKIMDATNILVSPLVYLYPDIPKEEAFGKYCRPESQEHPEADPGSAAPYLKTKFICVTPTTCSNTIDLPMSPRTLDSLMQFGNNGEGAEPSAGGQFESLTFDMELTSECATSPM
# Chain of Steroid hormone receptor ERR1 (Homo sapiens) (P11474 whole entry, looked up, the tested form may be a part): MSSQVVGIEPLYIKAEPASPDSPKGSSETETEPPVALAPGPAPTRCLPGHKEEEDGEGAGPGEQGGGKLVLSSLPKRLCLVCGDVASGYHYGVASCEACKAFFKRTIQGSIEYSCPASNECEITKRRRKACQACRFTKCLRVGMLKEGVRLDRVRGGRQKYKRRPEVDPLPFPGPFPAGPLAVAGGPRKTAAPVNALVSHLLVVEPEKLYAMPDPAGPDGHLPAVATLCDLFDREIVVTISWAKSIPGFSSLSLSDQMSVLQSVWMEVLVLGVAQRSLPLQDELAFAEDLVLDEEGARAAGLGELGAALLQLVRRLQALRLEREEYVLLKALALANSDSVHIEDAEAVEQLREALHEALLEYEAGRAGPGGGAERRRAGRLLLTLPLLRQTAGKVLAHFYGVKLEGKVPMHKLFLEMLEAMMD
# Chain of Transcription factor Sp1 (Homo sapiens) (P08047 whole entry, looked up): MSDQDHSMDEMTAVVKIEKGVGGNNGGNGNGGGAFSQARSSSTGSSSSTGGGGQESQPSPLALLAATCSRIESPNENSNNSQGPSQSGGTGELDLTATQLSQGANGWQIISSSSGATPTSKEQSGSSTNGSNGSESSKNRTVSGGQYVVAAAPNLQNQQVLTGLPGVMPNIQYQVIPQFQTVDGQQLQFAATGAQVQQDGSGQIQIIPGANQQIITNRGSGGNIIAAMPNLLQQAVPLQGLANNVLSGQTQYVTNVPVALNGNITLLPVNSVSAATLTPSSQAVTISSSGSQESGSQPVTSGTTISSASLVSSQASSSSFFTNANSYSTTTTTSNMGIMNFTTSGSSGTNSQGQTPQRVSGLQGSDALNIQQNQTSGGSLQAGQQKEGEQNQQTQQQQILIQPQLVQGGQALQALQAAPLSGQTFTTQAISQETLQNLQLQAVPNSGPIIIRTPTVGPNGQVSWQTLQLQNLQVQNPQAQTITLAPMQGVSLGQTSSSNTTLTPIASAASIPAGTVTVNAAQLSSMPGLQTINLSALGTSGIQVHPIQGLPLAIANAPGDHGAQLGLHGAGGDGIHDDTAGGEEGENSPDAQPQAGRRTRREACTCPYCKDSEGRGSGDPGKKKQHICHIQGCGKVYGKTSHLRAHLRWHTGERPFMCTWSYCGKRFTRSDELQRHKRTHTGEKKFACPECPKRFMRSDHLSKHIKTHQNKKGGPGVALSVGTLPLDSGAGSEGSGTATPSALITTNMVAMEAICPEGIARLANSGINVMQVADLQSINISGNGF
# Chain of Estrogen receptor (Homo sapiens) (P03372 whole entry, looked up, the tested form may be a part): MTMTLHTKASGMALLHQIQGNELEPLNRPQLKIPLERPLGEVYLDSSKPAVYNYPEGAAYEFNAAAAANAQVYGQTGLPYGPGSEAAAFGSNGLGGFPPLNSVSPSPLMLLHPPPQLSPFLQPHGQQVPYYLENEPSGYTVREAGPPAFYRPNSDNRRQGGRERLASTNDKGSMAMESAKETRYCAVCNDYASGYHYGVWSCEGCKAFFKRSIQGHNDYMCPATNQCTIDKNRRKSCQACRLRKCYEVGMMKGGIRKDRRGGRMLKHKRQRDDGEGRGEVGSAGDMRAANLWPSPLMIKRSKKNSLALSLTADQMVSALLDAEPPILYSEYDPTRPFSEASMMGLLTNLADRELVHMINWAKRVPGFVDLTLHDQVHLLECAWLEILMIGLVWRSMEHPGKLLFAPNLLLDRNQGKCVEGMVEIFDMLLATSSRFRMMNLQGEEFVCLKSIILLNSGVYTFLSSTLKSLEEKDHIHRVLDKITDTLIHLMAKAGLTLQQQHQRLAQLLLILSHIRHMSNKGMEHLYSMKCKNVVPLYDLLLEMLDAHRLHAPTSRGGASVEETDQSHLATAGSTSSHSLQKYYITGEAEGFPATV
smiles,measurement,setting,value
COC(=O)c1ccccc1N,outcome,[1],inactive
same,AC50,[2],100 µM (active)
same,outcome,[3],inactive
same,outcome,[4],inactive
same,outcome,[5],inactive
same,outcome,[6],inactive
same,outcome,[7],inactive
same,outcome,[8],inactive
same,outcome,[9],inactive
same,outcome,[10],inactive
same,outcome,[11],inactive
same,outcome,[12],inactive
same,outcome,[13],inactive
same,outcome,[14],inactive
Nc1ccc(N=Nc2ccccc2)cc1,AC50,[1],47.4 µM (active)
same,AC50,[2],57.7 µM (active)
same,AC50,[3],77.9 µM (active)
same,outcome,[4],inactive
same,outcome,[6],inactive
same,outcome,[7],inactive
same,AC50,[8],52.2 µM (active)
same,AC50,[9],27.4 µM (active)
same,AC50,[10],100 µM (active)
same,outcome,[11],inactive
same,AC50,[12],54 µM (active)
same,AC50,[15],33 µM (active)
same,outcome,[13],inactive
same,AC50,[16],73.9 µM (active)
same,outcome,[14],inactive
CC(C)N(Cc1ccccc1)C(=O)C(C)(C)C,outcome,[1],inactive
same,AC50,[2],1.24 µM (active)
same,outcome,[3],inactive
same,outcome,[4],inactive
same,outcome,[5],inactive
same,outcome,[6],inactive
same,outcome,[7],inactive
same,outcome,[8],inactive
same,outcome,[9],inactive
same,outcome,[10],inactive
same,outcome,[11],inactive
same,outcome,[12],inactive
same,outcome,[17],inactive
same,outcome,[18],inactive
same,outcome,[14],inactive
same,outcome,[19],inactive
CCNS(=O)(=O)C(F)(F)C(F)(F)C(F)(F)C(F)(F)C(F)(F)C(F)(F)C(F)(F)C(F)(F)F,AC50,[1],96.5 µM (active)
same,outcome,[1],inactive
same,AC50,[3],146 µM (active) and 29.8 µM (active)
same,outcome,[3],inactive
same,outcome,[20],inactive
same,AC50,[4],96.5 µM (active)
same,outcome,[4],inactive
same,AC50,[6],148 µM (active)
same,outcome,[6],inactive
same,outcome,[7],inactive
same,outcome,[8],inactive
same,AC50,[9],169 µM (active)
same,outcome,[9],inactive
same,outcome,[10],inactive
same,AC50,[11],91.1 µM (active) and 44 µM (active) and 40.3 µM (active)
same,AC50,[12],67.3 µM (active) and 25.7 µM (active)
same,outcome,[12],inactive
same,outcome,[17],inactive
same,outcome,[13],inactive
same,AC50,[16],73.3 µM (active) and 84.4 µM (active) and 31.5 µM (active)
same,outcome,[18],inactive
same,outcome,[14],inactive
